# Screens deposited in PubChem by The Scripps Research Institute Molecular Screening Center.
# This is a sample that favours compounds with a hit; in the whole collection about 3.5% have one here.
# GPR151 ag: activators of human GPR151, primary screen, cell-based, PathHunter beta-arrestin, luminescence | 650,000 tested, 1% active | AID 1508602, 2020 | activation, % at 11.2 µM | PathHunter beta-arrestin GPR151 cells; in the data active = activation above about 4.9%;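 note: 0% = median of compound wells and 100% = cells with positive control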
# TEAD-YAP block: TEAD-YAP interaction inhibition, primary screen, TEAD-YAP interaction inhibitor project, luminescence, HEK-TIYL cells; TEAD-Gal4/YAP UAS-luciferase luminescence; inhibition, % at 9.12 µM; 640,000 tested, 1.4% active; AID 1259422, 2018; in the data active = inhibition above about 32%;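 note: 0% = median of test compound wells and 100% = reference inhibitor wells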
# MITF primary: MITF inhibitors, primary screen, biochemical, AlphaScreen, human | Microphthalmia-associated transcription factor (Homo sapiens), O75030 | AlphaScreen MITF homodimerization, bead proximity signal | inhibition, % at 2.6 µM | 650,000 tested, 0.91% active; in the data active = inhibition above about 50%;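 note: 0% = vehicle wells with protein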
# FBW7 act: FBW7 E3 ligase activators, primary screen, biochemical, AlphaScreen, human; AID 1259310, 2017; normalized activity (activation), % at 26.1 µM; 650,000 tested, 0.13% active; F-box/WD repeat-containing protein 7 (Homo sapiens), Q969H0; AlphaScreen FBW7–phospho-cyclin E peptide binding, activator screen; in the data active = normalized activity above about 1.9%;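 note: purified mutant Fbw7 with reduced substrate affinity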
# GPR151 confirm: GPR151 activators, triplicate retest, confirmation, cell-based, PathHunter beta-arrestin, luminescence. shares compounds with GPR151 ag. GPR151 PathHunter beta-arrestin cells, 90 min; % of EA-reagent control over plate median. activation, % at 11.2 µM. 6,700 tested, under 10 active;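 active = mean percent activation across replicates above the confirmation screen cutoff of 4.91%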
# GPR119 counter: GPR119 activators in beta-arrestin cells, counter-screen for GPR151 activator project, cell-based, PathHunter beta-arrestin, luminescence, triplicate | shares compounds with GPR151 ag | 90 min; 0 = compound-well median, 100 = enzyme-acceptor control | activation, % at 11.2 µM | 6,700 tested, 0.3% active | AID 1508611, 2020;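 active = mean percent activation in the counterscreen above 29.09%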;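 note: counterscreen on off-target GPR119 to flag nonselective hits from the GPR151 activator screen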
# The depositor's hits bear a star; / = no result given; ! = a repeat was not active.
SMILES,GPR151 ag,TEAD-YAP block,MITF primary,FBW7 act,GPR151 confirm,GPR119 counter
Cc1ccccc1C(=O)Nc1cc(-c2nc3cc(C(C)C)ccc3o2)ccc1Cl,1,4,7,0,/,/
CC(C)N1CCC(N2CCN(Cc3ccc(-c4ccc(Cl)cc4)o3)CC2CCO)CC1 (stereo unspecified),6.6*,-1,5,0,2,13
COCCNC(=O)CN1CCC(O)(c2ccc(F)cc2)CC1,-1,-5,2,0,/,/
CC(=O)c1[nH]c(C)c(C(C)=O)c1C,-1,-6,-6,0,/,/
NC(N)=NC(N)=Nc1cccc(Cl)c1,10*!,4,-4,0,-1,-10
CSc1nc(N)nc(SCC(=O)Nc2cccc(C(F)(F)F)c2)c1C#N,1,-2,0,0,/,/
COc1ccc(OCC(=O)NCCSc2ccccc2)cc1,10*,-22,1,0,0,7
COc1ccc(N2CCN(S(=O)(=O)c3ccccc3C(F)(F)F)CC2)cc1,5.1*,2,0,0,0,1
CC(C)CCN1CCNC(=O)C1CC(=O)N(Cc1nccn1C)C(C)C (stereo unspecified),5.8*,5,5,0,-1,-4
COc1ccc(S(=O)(=O)Oc2ccc(C(=S)N3CCC(O)CC3)cc2)cc1,2,11,16,1,/,/
CCN(Cc1ccncc1)Cn1ncn(C)c1=S,1,2,12,0,/,/
CC(C)(C)N1C(=O)c2ccc(C(=O)Nc3ccc([N+](=O)[O-])cc3Cl)cc2C1=O,6.6*,4,4,0,0,0
COCCNC(=S)NNC(=O)c1ccc(Cl)cc1Cl,0,-7,-12,0,/,/
COc1ccc(/C(C)=N/NC(=O)c2cccs2)c(OC)c1,-3,-46,3,0,/,/
O=C(OCc1ccccc1)/C(=C/c1c[nH]c2ccccc12)[N+](=O)[O-],5.5*,8,13,0,-1,-2
COC(=O)c1ccccc1NC(=O)c1ccccc1OC,1,3,6,0,/,/
Fc1ccc(-n2ncc3c(NC4CCCC4)ncnc32)cc1,0,-22,-6,0,/,/
CC(C)=CCN1CCN(Cc2ccc3nonc3c2)CC1CCO (stereo unspecified),5.4*,3,3,0,-1,-20
O=C(/C=C/c1ccco1)Nc1ccc(F)c(F)c1F,-4,-49,13,0,/,/
O=C1CCCN1CCn1cnc2c(NC3CC3)nc(Nc3ccncc3)nc21,12*,1,0,0,0,-3
Cc1ccc2nc(-c3cc(NC(=O)c4cccc(OCc5ccccc5)c4)ccc3Cl)oc2c1,-1,9,-3,0,/,/
Nn1c(O)c(C2=c3cc(F)ccc3=NC2=O)sc1=S,6.0*,8,3,0,0,-11
O=C(NNC(=O)c1ccc(Cl)s1)Nc1ccc2c(c1)OCO2,5.2*,-43,9,0,0,-5
CCCNC(=O)c1cccc(NCCN2CCOCC2)n1,0,-11,-5,0,/,/
Cc1ccc(Cn2cnc3ccccc32)cc1,1,17,18,0,/,/
